{"source": "the supplement of paper PMC10981050", "assay_in_all_cases": "cell viability relative to vehicle control; higher = less cytotoxic", "conditions_in_all_cases": "10 µM", "key": {"K562": {"test_system": "K562", "summary_of_the_method": "(§1)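 Screening covered the Selleck bioactive, kinase and epigenetic probe libraries, less identity-inconsistent compounds, on CRISPR-edited mutant clones and isogenic wild-type clones of four leukaemia lines. Cells, at 2000 per well in 50 µL medium, received a single 10 µM acoustically dispensed dose. After 48 h the supernatant was removed and CellTiter-Glo luminescence was read. Viability was analysed in Genedata Screener as percent of the on-plate vehicle control.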"}, "MARIMO": {"test_system": "MARIMO", "summary_of_the_method": "as §1"}, "MOLM14": {"test_system": "MOLM14", "summary_of_the_method": "as §1"}, "OCI-AML2": {"test_system": "OCI-AML2", "summary_of_the_method": "as §1"}}, "note": "Values joined by “and” are separate entries in the source; they are usually repeats but may differ in a detail not shown here. Equal values may be shown once. Where a name gives a salt, the structure may show the parent alone.", "data": [{"smiles": "CC(=O)[C@H]1CC[C@H]2[C@@H]3CCC4=CC(=O)CC[C@]4(C)[C@H]3CC[C@]12C", "note": "[Progesterone (Prometrium)]", "values": [{"measurement": "cell viability", "setting": "K562; SRSF2 genotype: SRSF2 P95H/wt", "value": "78% and 87.7%"}, {"measurement": "cell viability", "setting": "K562; SRSF2 genotype: SRSF2 wt/wt", "value": 81.7, "unit": "%"}, {"measurement": "cell viability", "setting": "MARIMO; SRSF2 genotype: SRSF2 P95H/wt", "value": 60.7, "unit": "%"}, {"measurement": "cell viability", "setting": "MARIMO; SRSF2 genotype: SRSF2 wt/wt", "value": 38.8, "unit": "%"}, {"measurement": "cell viability", "setting": "MOLM14; SRSF2 genotype: SRSF2 P95H/wt", "value": 75, "unit": "%"}, {"measurement": "cell viability", "setting": "MOLM14; SRSF2 genotype: SRSF2 wt/wt", "value": 78.8, "unit": "%"}, {"measurement": "cell viability", "setting": "OCI-AML2; SRSF2 genotype: P95H/wt", "value": 54.5, "unit": "%"}, {"measurement": "cell viability", "setting": "OCI-AML2; SRSF2 genotype: wt/wt", "value": 59.9, "unit": "%"}]}, {"smiles": "O=C1C(c2c(O)[nH]c3ccccc23)=Nc2ccccc21", "note": "[Indirubin]", "values": [{"measurement": "cell viability", "setting": "K562; SRSF2 genotype: SRSF2 P95H/wt", "value": "92.2% and 98.7%"}, {"measurement": "cell viability", "setting": "K562; SRSF2 genotype: SRSF2 wt/wt", "value": 87.3, "unit": "%"}, {"measurement": "cell viability", "setting": "MARIMO; SRSF2 genotype: SRSF2 P95H/wt", "value": 92.3, "unit": "%"}, {"measurement": "cell viability", "setting": "MARIMO; SRSF2 genotype: SRSF2 wt/wt", "value": 87.8, "unit": "%"}, {"measurement": "cell viability", "setting": "MOLM14; SRSF2 genotype: SRSF2 P95H/wt", "value": 87.5, "unit": "%"}, {"measurement": "cell viability", "setting": "MOLM14; SRSF2 genotype: SRSF2 wt/wt", "value": 87.9, "unit": "%"}, {"measurement": "cell viability", "setting": "OCI-AML2; SRSF2 genotype: P95H/wt", "value": 91.8, "unit": "%"}, {"measurement": "cell viability", "setting": "OCI-AML2; SRSF2 genotype: wt/wt", "value": 92.9, "unit": "%"}]}, {"smiles": "CCS(=O)(=O)N1CC(CC#N)(n2cc(-c3ncnc4[nH]ccc34)cn2)C1", "values": [{"measurement": "cell viability", "setting": "K562; SRSF2 genotype: SRSF2 P95H/wt", "value": "110% and 106%"}, {"measurement": "cell viability", "setting": "K562; SRSF2 genotype: SRSF2 wt/wt", "value": 108, "unit": "%"}, {"measurement": "cell viability", "setting": "MARIMO; SRSF2 genotype: SRSF2 P95H/wt", "value": 111, "unit": "%"}, {"measurement": "cell viability", "setting": "MARIMO; SRSF2 genotype: SRSF2 wt/wt", "value": 115, "unit": "%"}, {"measurement": "cell viability", "setting": "MOLM14; SRSF2 genotype: SRSF2 P95H/wt", "value": 106, "unit": "%"}, {"measurement": "cell viability", "setting": "MOLM14; SRSF2 genotype: SRSF2 wt/wt", "value": 109, "unit": "%"}, {"measurement": "cell viability", "setting": "OCI-AML2; SRSF2 genotype: P95H/wt", "value": 84.7, "unit": "%"}, {"measurement": "cell viability", "setting": "OCI-AML2; SRSF2 genotype: wt/wt", "value": 92.9, "unit": "%"}]}, {"smiles": "CC(C)(C)C[C@@H]1N[C@@H](C(=O)N[C@H]2CC[C@H](O)CC2)[C@H](c2cccc(Cl)c2F)[C@]12C(=O)Nc1cc(Cl)ccc12", "values": [{"measurement": "cell viability", "setting": "K562; SRSF2 genotype: SRSF2 P95H/wt", "value": "76.2% and 81.8%"}, {"measurement": "cell viability", "setting": "K562; SRSF2 genotype: SRSF2 wt/wt", "value": 74.8, "unit": "%"}, {"measurement": "cell viability", "setting": "MARIMO; SRSF2 genotype: SRSF2 P95H/wt", "value": 84.9, "unit": "%"}, {"measurement": "cell viability", "setting": "MARIMO; SRSF2 genotype: SRSF2 wt/wt", "value": 83.6, "unit": "%"}, {"measurement": "cell viability", "setting": "MOLM14; SRSF2 genotype: SRSF2 P95H/wt", "value": 0.31, "unit": "%"}, {"measurement": "cell viability", "setting": "MOLM14; SRSF2 genotype: SRSF2 wt/wt", "value": 0.33, "unit": "%"}, {"measurement": "cell viability", "setting": "OCI-AML2; SRSF2 genotype: P95H/wt", "value": 0.34, "unit": "%"}, {"measurement": "cell viability", "setting": "OCI-AML2; SRSF2 genotype: wt/wt", "value": 8.97, "unit": "%"}]}, {"smiles": "OC(c1cc(-c2ccc(Cl)cc2)nc2ccccc12)C1CCCCN1", "note": "(stereo not given) [Vacquinol-1]", "values": [{"measurement": "cell viability", "setting": "K562; SRSF2 genotype: SRSF2 P95H/wt", "value": "0.22% and 0.74%"}, {"measurement": "cell viability", "setting": "K562; SRSF2 genotype: SRSF2 wt/wt", "value": 0.11, "unit": "%"}, {"measurement": "cell viability", "setting": "MARIMO; SRSF2 genotype: SRSF2 P95H/wt", "value": 0.1, "unit": "%"}, {"measurement": "cell viability", "setting": "MARIMO; SRSF2 genotype: SRSF2 wt/wt", "value": 0.17, "unit": "%"}, {"measurement": "cell viability", "setting": "MOLM14; SRSF2 genotype: SRSF2 P95H/wt", "value": 0.03, "unit": "%"}, {"measurement": "cell viability", "setting": "MOLM14; SRSF2 genotype: SRSF2 wt/wt", "value": 0.14, "unit": "%"}, {"measurement": "cell viability", "setting": "OCI-AML2; SRSF2 genotype: P95H/wt", "value": 0.05, "unit": "%"}, {"measurement": "cell viability", "setting": "OCI-AML2; SRSF2 genotype: wt/wt", "value": 0.39, "unit": "%"}]}, {"smiles": "Cc1cc(Nc2cc(N3CCN(C)CC3)nc(/C=C/c3ccccc3)n2)n[nH]1", "values": [{"measurement": "cell viability", "setting": "K562; SRSF2 genotype: SRSF2 P95H/wt", "value": "19.4% and 23.7%"}, {"measurement": "cell viability", "setting": "K562; SRSF2 genotype: SRSF2 wt/wt", "value": 18.3, "unit": "%"}, {"measurement": "cell viability", "setting": "MARIMO; SRSF2 genotype: SRSF2 P95H/wt", "value": 36, "unit": "%"}, {"measurement": "cell viability", "setting": "MARIMO; SRSF2 genotype: SRSF2 wt/wt", "value": 26.5, "unit": "%"}, {"measurement": "cell viability", "setting": "MOLM14; SRSF2 genotype: SRSF2 P95H/wt", "value": 2.58, "unit": "%"}, {"measurement": "cell viability", "setting": "MOLM14; SRSF2 genotype: SRSF2 wt/wt", "value": 5.88, "unit": "%"}, {"measurement": "cell viability", "setting": "OCI-AML2; SRSF2 genotype: P95H/wt", "value": 6.21, "unit": "%"}, {"measurement": "cell viability", "setting": "OCI-AML2; SRSF2 genotype: wt/wt", "value": 14.9, "unit": "%"}]}, {"smiles": "C/C(=C(/CCOC(=O)c1ccccc1)SC(=O)c1ccccc1)N(C=O)Cc1cnc(C)nc1N", "note": "[Dibenzoyl Thiamine]", "values": [{"measurement": "cell viability", "setting": "K562; SRSF2 genotype: SRSF2 P95H/wt", "value": 103, "unit": "%"}, {"measurement": "cell viability", "setting": "K562; SRSF2 genotype: SRSF2 wt/wt", "value": 107, "unit": "%"}, {"measurement": "cell viability", "setting": "MARIMO; SRSF2 genotype: SRSF2 P95H/wt", "value": 96.5, "unit": "%"}, {"measurement": "cell viability", "setting": "MARIMO; SRSF2 genotype: SRSF2 wt/wt", "value": 94, "unit": "%"}, {"measurement": "cell viability", "setting": "MOLM14; SRSF2 genotype: SRSF2 P95H/wt", "value": 90.8, "unit": "%"}, {"measurement": "cell viability", "setting": "MOLM14; SRSF2 genotype: SRSF2 wt/wt", "value": 102, "unit": "%"}, {"measurement": "cell viability", "setting": "OCI-AML2; SRSF2 genotype: P95H/wt", "value": 99.1, "unit": "%"}, {"measurement": "cell viability", "setting": "OCI-AML2; SRSF2 genotype: wt/wt", "value": 109, "unit": "%"}]}, {"smiles": "CCOC(=O)COc1ccc(/C=C2/SC(=S)NC2=O)cc1OC", "values": [{"measurement": "cell viability", "setting": "K562; SRSF2 genotype: SRSF2 P95H/wt", "value": "90.9% and 94.4%"}, {"measurement": "cell viability", "setting": "K562; SRSF2 genotype: SRSF2 wt/wt", "value": 94.3, "unit": "%"}, {"measurement": "cell viability", "setting": "MARIMO; SRSF2 genotype: SRSF2 P95H/wt", "value": 88.8, "unit": "%"}, {"measurement": "cell viability", "setting": "MARIMO; SRSF2 genotype: SRSF2 wt/wt", "value": 101, "unit": "%"}, {"measurement": "cell viability", "setting": "MOLM14; SRSF2 genotype: SRSF2 P95H/wt", "value": 2.04, "unit": "%"}, {"measurement": "cell viability", "setting": "MOLM14; SRSF2 genotype: SRSF2 wt/wt", "value": 3.45, "unit": "%"}, {"measurement": "cell viability", "setting": "OCI-AML2; SRSF2 genotype: P95H/wt", "value": 104, "unit": "%"}, {"measurement": "cell viability", "setting": "OCI-AML2; SRSF2 genotype: wt/wt", "value": 91.8, "unit": "%"}]}, {"smiles": "CCC(C)(C)c1ccc(CC(C)CN2C[C@@H](C)O[C@@H](C)C2)cc1", "note": "(stereo not given in full) [Amorolfine Hydrochloride]", "values": [{"measurement": "cell viability", "setting": "K562; SRSF2 genotype: SRSF2 P95H/wt", "value": "79.9% and 81.9%"}, {"measurement": "cell viability", "setting": "K562; SRSF2 genotype: SRSF2 wt/wt", "value": 99.7, "unit": "%"}, {"measurement": "cell viability", "setting": "MARIMO; SRSF2 genotype: SRSF2 P95H/wt", "value": 66.2, "unit": "%"}, {"measurement": "cell viability", "setting": "MARIMO; SRSF2 genotype: SRSF2 wt/wt", "value": 71.5, "unit": "%"}, {"measurement": "cell viability", "setting": "MOLM14; SRSF2 genotype: SRSF2 P95H/wt", "value": 81.8, "unit": "%"}, {"measurement": "cell viability", "setting": "MOLM14; SRSF2 genotype: SRSF2 wt/wt", "value": 81.4, "unit": "%"}, {"measurement": "cell viability", "setting": "OCI-AML2; SRSF2 genotype: P95H/wt", "value": 49.3, "unit": "%"}, {"measurement": "cell viability", "setting": "OCI-AML2; SRSF2 genotype: wt/wt", "value": 71.5, "unit": "%"}]}, {"smiles": "CCCC[C@@H](C=O)NC(=O)[C@H](CC(C)C)NC(=O)OCc1ccccc1", "note": "[Calpeptin]", "values": [{"measurement": "cell viability", "setting": "K562; SRSF2 genotype: SRSF2 P95H/wt", "value": "91.3% and 95.4%"}, {"measurement": "cell viability", "setting": "K562; SRSF2 genotype: SRSF2 wt/wt", "value": 98.5, "unit": "%"}, {"measurement": "cell viability", "setting": "MARIMO; SRSF2 genotype: SRSF2 P95H/wt", "value": 90.9, "unit": "%"}, {"measurement": "cell viability", "setting": "MARIMO; SRSF2 genotype: SRSF2 wt/wt", "value": 95.2, "unit": "%"}, {"measurement": "cell viability", "setting": "MOLM14; SRSF2 genotype: SRSF2 P95H/wt", "value": 83.2, "unit": "%"}, {"measurement": "cell viability", "setting": "MOLM14; SRSF2 genotype: SRSF2 wt/wt", "value": 98.9, "unit": "%"}, {"measurement": "cell viability", "setting": "OCI-AML2; SRSF2 genotype: P95H/wt", "value": 96.6, "unit": "%"}, {"measurement": "cell viability", "setting": "OCI-AML2; SRSF2 genotype: wt/wt", "value": 101, "unit": "%"}]}]}
